The source of these data is PubChem BioAssay (NCATS).

The subject of experiment [1] is CAOV3. In words: Primary qHTS to identify gynecologic anti-cancer compounds using libraries of approved drugs and bioactive compounds (AID 1345084). Further: nearly all actives have a fitted effect of over 55% in size. The settings on record: Gynecologic cancer cell panel viability, ATPlite luminescence, 48 h; series mostly up to 57.5 µM. The essentials: (§1)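 Cell viability after 48 h drug treatment, ATPlite luminescence readout; five doses.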
In general terms: qHTS replaces the single test concentration by a dilution series.

For experiment [2], the system named is Es-2. Described as above. To be noted: Gynecologic cancer cell panel viability, ATPlite luminescence, 48 h; series mostly up to 57.5 µM. The essentials: as §1
In general terms: ATP-based viability assays read luminescence as a measure of living cells.

Experiment [3] has as its system HeLa. The description is as above. To be noted: Gynecologic cancer cell panel viability, ATPlite luminescence, 48 h; series mostly up to 57.5 µM. An outline of the steps:
as §1

For experiment [4], the system named is Hek293T. The description is as above. The settings on record: Gynecologic cancer cell panel viability, ATPlite luminescence, 48 h, control line for the selectivity index; series mostly up to 57.5 µM. The essentials:
as §1

Experiment [5] deals with JEG-3. Described as above. The settings on record: Gynecologic cancer cell panel viability, ATPlite luminescence, 48 h; series mostly up to 57.5 µM. An outline of the steps: as §1
Experiment [6] deals with OV90. The experiment is described as above. The settings on record: Gynecologic cancer cell panel viability, ATPlite luminescence, 48 h; series mostly up to 57.5 µM. An outline of the steps:
as §1

The test system of experiment [7] is PA-1. The description is as above. To be noted: Gynecologic cancer cell panel viability, ATPlite luminescence, 48 h; series mostly up to 57.5 µM. The essentials:
as §1

Experiment [8] concerns SKOV3. The experiment is described as above. To be noted: Gynecologic cancer cell panel viability, ATPlite luminescence, 48 h; series mostly up to 57.5 µM. The essentials: as §1
Experiment [9] relates to Tov-21-G. The description is as above. The settings on record: Gynecologic cancer cell panel viability, ATPlite luminescence, 48 h; series mostly up to 57.5 µM. An outline of the steps: as §1
Experiment [10] has as its system Tov112D. Described as above. To be noted: Gynecologic cancer cell panel viability, ATPlite luminescence, 48 h; series mostly up to 57.5 µM. An outline of the steps:
as §1

The subject of experiment [11] is CASKI. The description is as above. The settings on record: Gynecologic cancer cell panel viability, ATPlite luminescence, 48 h; series mostly up to 57.5 µM. The essentials:
as §1

The nature of experiment [12]: qHTS assay to identify inhibitors of the type 1 interferon - major histocompatibility complex class I in skeletal muscle: Counter screen cell viability and HiBit confirmation (AID 1347412). Further: nearly all actives have a fitted effect of over 60% in size. The settings on record: iHSKM muscle cells + IFN-b, HiBiT or CellTiter-Glo, 24 h. An outline of the steps: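 CRISPR HLA-B*08:01-HiBit immortalized human myoblasts (C25cl48) stimulated with 4 ng/ml IFN-beta and compounds (12-point 1:3, top 46 uM final) for 24 h at 37 C. Duplicate plates read by HiBit lytic luminescence or CellTiter Glo ATP.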

SMILES strings stand for the structures. Records with an inconclusive call do not appear. A number with no mark means an inactive call. The source made the active and inactive calls. The call rests on the fitted dose curve; in most records, active means well fitted curve in the direction sought with a large enough effect; inconclusive means small, poorly fitted or top-dose-only effect, or another doubt; inactive means no such curve, though single readings can be large; an effect the other way counts as inactive or inconclusive.
Potency means the concentration at half of the fitted maximal effect.

For the compound `CS(=O)(=O)N(CC(=O)NCC1CC1)c1cc(C(F)(F)F)ccc1Cl`, the Potency result in experiment [1], in experiment [2], in experiment [3], in [4], in experiment [5] and in experiment [6] was “inactive” in each case. Besides, the Potency result in [7], in experiment [8], in experiment [9] and in experiment [10] was “inactive” throughout.

In the case of `CO[C@H]1/C=C/C=C/C=C/C[C@H](OC(=O)[C@@H](C)NC(=O)C2CCCCC2)[C@H](C)[C@@H](O)/C(C)=C/CCc2cc(O)cc(c2)NC(=O)C1`, the Potency entry in [1] and in experiment [5] was “inactive” throughout. For the same compound, the Potency is 1.78 µM (active) in [2]; 3.55 µM (active) in [3]; 0.708 µM (active) in experiment [4]; 0.355 µM (active) in experiment [7]; 3.16 µM (active) in [8]; 2.82 µM (active) in experiment [9].

`C=CC(=O)Nc1cc(Nc2ncc(Cl)c(-c3c[nH]c4ccccc34)n2)c(OC)cc1N(C)CCN(C)C`: the Potency in experiment [1] was 17.8 µM (active); in experiment [11], 2.24 µM (active); in [3], 12.6 µM (active); in [4], 11.2 µM (active); in experiment [5] it was 12.6 µM (active); in experiment [6] it was 3.98 µM (active). Besides, the figures for the Potency in [7], in [9] and in experiment [10] were 6.31 µM (active), 15.8 µM (active) and 15.8 µM (active), respectively.

For the compound `COC(=O)N1CCC(n2ncc3c(N4CCOCC4)nc(-c4ccc(NC(=O)Nc5ccc(CO)cc5)cc4)nc32)CC1`, the Potency is 1.12 µM (active) in [11]; 1 µM (active) in experiment [2]; 2.51 µM (active) in experiment [3]; 0.282 µM (active) in experiment [4]; 15.8 µM (active) in [5]; 0.794 µM (active) in experiment [6]. Also, the Potency in experiment [7] was 2.51 µM (active); in experiment [8] it was 0.282 µM (active).

Consider `CCN(CC)CCN(Cc1ccc(-c2ccc(C(F)(F)F)cc2)cc1)C(=O)Cn1c(SCc2ccc(F)cc2)nc(=O)c2c1CCC2`, for which the Potency in experiment [1] is 12.6 µM (active); in [11], 25.1 µM (active); in experiment [7], 28.2 µM (active); in experiment [8] it was 7.94 µM (active); in [10], 35.5 µM (active).

For `C=C(C)C(=O)OC1CC2(C)OC(=CC2=O)C(=C)CC2OC(=O)C(COC)C12` (centres undefined), the Potency result in experiment [1], in experiment [3], in [5], in [6] and in [10] was “inactive” each time.

With `C#CCN(Cc1cc2c(=O)[nH]c(C)nc2cc1Br)c1ccc(C(=O)NCc2cccnc2)cc1`, the Potency in experiment [11] was 0.447 µM (active).

`CN[C@H](C(=O)N[C@H](C(=O)N(C)[C@H](/C=C(\C)C(=O)O)C(C)C)C(C)(C)C)C(C)(C)c1ccccc1`: the Potency result in experiment [1] and in experiment [8] was “inactive” in each case.

As for `CC(O)c1cc(C(=O)N[C@@H](C)Cn2ccc(-c3ccc(C#N)c(Cl)c3)n2)n[nH]1` (some centres undefined), the Potency result in experiment [1] and in experiment [6] was “inactive” in each case.

Consider `COc1cc2ncnc(Nc3ccc(F)c(Cl)c3)c2cc1NC(=O)/C=C/CN1CCCCC1`, for which the Potency in experiment [1] was 22.4 µM (active); in [8], 10 µM (active); in [12] (HiBiT), 19.8 µM (active). For the same compound, in experiment [6], the Potency result is “inactive”.

Regarding `Cc1cc(Nc2ncc3cc(-c4c(Cl)cccc4Cl)c(=O)n(C)c3n2)ccc1F`, the Potency in experiment [1] is 3.16 µM (active); in experiment [2] it was 7.94 µM (active); in [3] it was 3.55 µM (active); in experiment [7], 3.98 µM (active); in [8], 3.55 µM (active); in experiment [9], 3.98 µM (active). In experiment [10], the Potency is 3.55 µM (active).

Consider `C=CC(=O)Nc1cc(Nc2nccc(-c3c[nH]c4ccccc34)n2)c(OC)cc1N(C)CCN(C)C`, for which the Potency in [1] was 28.2 µM (active); in experiment [11], 28.2 µM (active); in experiment [2], 20 µM (active); in [3], 15.8 µM (active); in [7], 4.47 µM (active).

As to `CC(=O)N1CCN(C(=O)Cc2ccc(Nc3ncc(F)c(Nc4ccc(C(=O)Nc5ccccc5Cl)cc4)n3)cc2)CC1`, the Potency in experiment [1] was 31.6 µM (active); in experiment [3] it was 7.94 µM (active); in experiment [7] it was 11.2 µM (active); in [8], 22.4 µM (active); in experiment [9], 25.1 µM (active); in [10] it was 3.98 µM (active). For the same compound, the Potency entry in [5] and in experiment [6] was “inactive” in each case.

On to `O=C(O)[C@@H]1C[C@H]2C[C@@H](CCc3nn[nH]n3)CC[C@H]2CN1`, for which the Potency result in experiment [11], in experiment [2], in experiment [3], in [4], in experiment [5] and in experiment [6] was “inactive” each time. The Potency entry in [7], in experiment [9] and in experiment [10] was “inactive” throughout.

Regarding `CN1CCN(C2CCC(n3cc(-c4ccc(Oc5ccccc5)cc4)c4c(N)ncnc43)CC2)CC1` (centres undefined), the Potency in [1] is 28.2 µM (active); in experiment [11], 15.8 µM (active); in experiment [3], 22.4 µM (active); in experiment [6], 17.8 µM (active); in experiment [7] it was 3.55 µM (active); in [8], 3.55 µM (active). In addition, the Potency in experiment [12] (HiBiT) was 15.7 µM (active); in [12] (Viability) it was 11.1 µM (active). The Potency entry in [4] and in experiment [5] was “inactive” in each case.

Take `NC(=O)c1cccc2cn(-c3ccc(C4CCCNC4)cc3)nc12` (centres undefined): the Potency result in experiment [1], in [11], in experiment [3], in experiment [4], in experiment [5] and in [6] was “inactive” throughout. For the same compound, the Potency entry in [8] and in [9] was “inactive” each time.

Consider `CC(=O)SCC(=O)c1ccc(NS(=O)(=O)c2ccc(OCCCN(C)C)cc2)nc1`, for which the Potency entry in experiment [1] is “inactive”. In addition, the Potency in [2] was 14.1 µM (active); in experiment [3], 10 µM (active); in experiment [5] it was 15.8 µM (active); in experiment [7], 2.82 µM (active); in experiment [9] it was 11.2 µM (active).

Turning to `CNC(=O)c1cc(Oc2ccc3nc(N[C@@H]4CCCC[C@H]4O)sc3c2)ccn1`, the Potency entry in experiment [1], in experiment [11] and in experiment [4] was “inactive” throughout.

Take `C=C1C(=O)O[C@H]2C1[C@H](OC(=O)/C(=C/CO)COC(=O)/C(C)=C/CO)CC(=C)[C@@H]1CC(=O)[C@@H](C)[C@@H]12` (some centres undefined): the Potency result in experiment [1], in [11], in experiment [3], in experiment [4], in experiment [6] and in experiment [10] was “inactive” each time.

In the case of `CC1(C)C2CC(OC3OC(COC4OCC(O)(CO)C4O)C(O)C(O)C3O)C1(C)CC2O` (centres undefined), the Potency entry in experiment [1], in [11] and in [6] was “inactive” throughout.

Turning to `C#CCN(Cc1cc2c(=O)n(C)c(CN3CCN(C)CC3)nc2cc1Cl)c1ccc(C(=O)NCc2cccnc2)cc1`, the Potency in experiment [1] was 44.7 µM (active). Moreover, the Potency entry in experiment [6] was “inactive”.

Take `COc1cc(N2CCC(N3CCN(C)CC3)CC2)ccc1Nc1ncc(Cl)c(-c2c[nH]c3ccccc23)n1`: the Potency in experiment [1] is 11.2 µM (active); in experiment [11] it was 8.91 µM (active); in [3], 8.91 µM (active); in experiment [6], 15.8 µM (active); in [8], 3.98 µM (active); in experiment [9], 8.91 µM (active). The Potency in experiment [10] was 20 µM (active). For the same compound, the Potency result in experiment [2] is “inactive”.
